# Assay results as given in ChEMBL document CHEMBL4513216, “Probing the Open Global Health Chemical Diversity Library for Multistage-Active Starting Points for Next-Generation Antimalarials” (ACS Infect Dis, 2020).
# The whole screen tested about 69,000 compounds, of which about 8,600 (12%) showed an effect of 50% or more. What follows is part of a selection rich in strong results, with near analogues and random picks from the rest.
# Test system: Plasmodium berghei
# Assay: Screen against P. berghei liver stage (PbLuc), transformed with Luciferase, at 10uM
# Format: functional, HepG2
# Conditions: tested at 10 uM
row,Structure (SMILES),INHIBITION [%]
1,COCCN(Cc1ccoc1)C(=O)CSc1ccc(F)cc1,56.5
2,CN(C)C(=O)C1CCN(C(=O)c2c[nH]c3cc(Cl)ccc23)CC1,-32.2
3,Cc1cc(CN2CCCCC2Cn2cncn2)no1 (stereo not given),20.8
4,CN(C)S(=O)(=O)N1CCOC(c2cccc(-c3cncnc3)n2)C1 (stereo not given),13
5,CN(C)[C@@H]1CCN(c2ncccn2)[C@H]1Cc1cccnc1,-31.4
6,O=C(c1cccnc1)N1CCn2nnc(COc3cccnc3)c2C1,47.8
7,Cc1oc(C(C)C)cc1C(=O)N1C[C@@H]2CC[C@H]1CN(C(=O)N(C)C)C2,-14.3
8,O=C(Cc1ccccc1)NCCNS(=O)(=O)C1CCCCC1,18.2
9,COC(CNC(=O)NCc1c(C)cc(C)[nH]c1=O)c1ccccc1 (stereo not given),36.1
10,Cc1cc(Cl)ccc1-n1ncc(C(=O)N(C)CCc2ccccn2)c1N,29.3
11,COCCOCCNC(=O)N1CCc2c(F)ccc(F)c2C1,5.38
12,CC(C)(C)c1nc(CN(Cc2cccnc2)C2CN3CCC2CC3)no1 (stereo not given),54.8
13,O=S(=O)(c1cccs1)N1CCCC2(COCCN(c3cccnc3)C2)C1 (stereo not given),82.3
14,Cc1ccc(S(=O)(=O)c2ncccc2CN2CCCCC2)cc1,45.2
15,CC(C)[C@@H]1CN(CCOc2ccccc2)C[C@H]1NS(=O)(=O)N(C)C,33.2
16,COc1ccc(C)cc1NC(=O)Nc1cnc(O)nc1O,0.29
17,CN1CCOC(C(=O)Nc2nc(-c3ccc4c(c3)CCC4)n[nH]2)C1 (stereo not given),32.4
18,Cc1ccc(C)n1C(C)C(=O)N1CCCN(Cc2cscn2)CC1 (stereo not given),26.55
19,COC(=O)c1ccc2c(-c3ccnc(NCCO)n3)c[nH]c2c1,10
20,COc1ccc(-c2noc(CN3CCc4cncnc4C3)n2)cc1,40.3
21,Cc1ccc([C@@H]2CN(S(=O)(=O)c3ccccc3)C[C@H]2N(C)C)cc1,0.818
22,CCc1n[nH]c(C2CN(C(=O)CCc3cccs3)CCO2)n1 (stereo not given),51.3
23,Cc1cc(C)c(C(=O)N2CCOCC2c2c(C)n[nH]c2C)o1 (stereo not given),-8.4
24,Cn1cc(Br)cc(NC(=O)Cc2cccs2)c1=O,53.3
25,Cc1ccc(N2CCCC(NCc3nnc4n3CCCC4)C2=O)cc1 (stereo not given),-76.95
26,N#Cc1ncn(Cc2c(F)cccc2Cl)n1,64.4
27,Cc1ccc(CN2CCC3(CC2)C(=O)N(C)c2ccccc23)s1,31.8
28,CC(C)c1ccsc1C(=O)N1CCCN(Cc2cscn2)CC1,2.61
29,CC(=O)NCC(=O)N1Cc2c(-c3cccc(C)c3)nc(N)nc2C1C (stereo not given),34
30,O=C(NCc1ccc2c(c1)CCCO2)c1ccccc1C1CCNC1 (stereo not given),-26.1
